Most compounds without a hit are left out; they make up all but 1.2% or so of the library.
SARS 3CLpro inh = SARS-CoV 3CLpro protease inhibition. recombinant SARS-CoV 3CLpro, quenched FRET peptide cleavage. inhibition, % at 6 µM. 290,000 compounds, 0.14% hits; in the data active = inhibition above about 12%
PrPC surface inh = cell surface PrPC inhibition, primary TR-FRET screen; 370,000 compounds, 0.43% hits; inhibition, % at 13.8 µM; TR-FRET read-out; in the data active = inhibition above about 24%; note: 0% = median of the test wells and 100% = reference compound wells
PrP 5UTR inh = inhibition of PrP 5' UTR reporter expression | cell-based PrP 5' UTR mRNA reporter, plate reader | inhibition, % (concentration not given with the values) | 340,000 compounds, 0.35% hits; in the data active = inhibition above about 52%; note: 0 = median of the neutral control wells
SSB-PriA inh = inhibitors of Klebsiella pneumoniae PriA binding to SSB C-terminal tail; AlphaScreen SSBct-PriA binding, biotinylated peptide; inhibition, % at 33 µM; 430,000 compounds, 0.6% hits; in the data active = inhibition mostly above about 37%, no sharp cut-off; inactive = mostly below about 20%;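 note: plate controls were negative control peptide for no effect and reference peptide for full effect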
BJeLR lethal = kills HRASV12-expressing BJeLR cells; BJeLR (HRASV12) viability, CellTiter-Glo ATP luminescence, 48 h; inhibition, % (no concentration beside the values); 300,000 compounds, 0.17% hits; AID 1554; in the data active = inhibition above about 50%
* hit, by the source's call; i = inactive; / = not tested or not shown; ! = not active in a repeat.

SMILES	SARS 3CLpro inh	PrPC surface inh	PrP 5UTR inh	SSB-PriA inh	BJeLR lethal
O=[N+]([O-])c1cc(F)c(N2CCc3ccccc3C2)cc1N1CCOCC1	/	/	/	75.3*	/
O=C(Cc1ccccc1)Nc1nnc(SCc2ccccc2Cl)s1	/	/	/	0.0	/
COc1ccc(C(=O)Nc2ccc3ncccc3c2)cc1	0.4	7.1	-19.4	4.2	-0.2
O=C(Oc1cccc2cccnc12)c1ccco1	-2.8	-5.2	-6.8	6.2	5.8
O=C(CSc1ccc(NC(=O)C2CC2)nn1)NCC1CCCO1 (stereo not given)	/	/	/	3.0	/
C=C1CC[C@@]2(O)[C@H]3Cc4ccc(O)c5c4[C@@]2(CCN3CC2CC2)[C@H]1O5	-4.8	/	-9.2	41.0*	-3.2
Cc1ccc(-c2nc3cc(N)ccc3o2)c(C)c1	2.3	-1.8	-33.4	-8.3	-2.2
O=C(Oc1ccc(Cl)c2cccnc12)c1ccco1	1.8	2.5	0.7	51.7*	2.3
COc1ccc(C(=O)c2sc3nc(-c4ccccc4)ccc3c2N)cc1	0.1	/	-14.5	-44.4	/
O=C(c1cnn(-c2ccccc2)n1)N1CCC(Oc2nc3c(Cl)cccc3s2)CC1	/	/	/	-9.0	/
COc1cnc(-c2ccccn2)nc1Oc1ccc(F)cc1F	3.0	-5.3	-13.8	53.5*	-7.2
C/C(=N\Nc1ncnc2sc(C)c(C)c12)c1ccccn1	-6.5	1.2	18.3	/	79.7*
Cc1ccc(Cc2nnc(N)o2)c(C)c1	/	/	/	12.0	/
Cc1cc(Cl)cc2sc(NC(=O)CCS(=O)(=O)c3ccc(F)cc3)nc12	/	/	/	-13.0	/
CCN(CC)c1ccc(/C=C2\C(=O)N(c3nnc(C)c(=O)[nH]3)N=C2C)cc1	-1.9	2.2	-5.3	78.2*	9.8
COC(=O)C[C@]1(C(=O)OC)CN(C#N)N(c2ccc(Cl)cc2)C12c1ccccc1-c1ccccc12	7.4	74.9*	-0.9	-13.1	66.9*
CSc1nc2ccc(NC(=O)c3ccccc3SC)cc2s1	/	/	/	3.0	/
CCN1CCCc2cc(CCNC(=O)Nc3ccccc3)ccc21	/	/	/	63.0*	/
CCNC(=S)NNC(=O)c1ccccn1	-4.5	8.3	-24.7	92.5*	-11.5
O=C(c1ccco1)N(CCCn1ccnc1)c1nc2ccccc2s1	/	/	/	72.2*	/
Cn1nc([N+](=O)[O-])c(C(C#N)c2nc3ccccc3s2)c(Cl)c1=O (stereo not given)	/	/	/	91.5*	/
CCN1CCCc2cc(CCNC(=O)C(=O)Nc3cccc(NC(C)=O)c3)ccc21	/	/	/	54.0*	/
CSc1cccc(NC(=O)C(=O)NCCc2ccc(N(C)C)cc2)c1	/	/	/	3.0	/
O=C(O)c1nn(-c2nc3ccccc3[nH]2)c(=O)c2ccccc12	/	/	/	-18.0	/
Cc1ccc(-n2ncc3c2ncn2nc(-c4ccncc4)nc32)cc1C	/	/	/	-20.0	/
SMILES	SARS 3CLpro inh	PrPC surface inh	PrP 5UTR inh	SSB-PriA inh	BJeLR lethal
Cc1ccc(C)c(N2CCN(c3nc4ccccc4c(=O)n3Cc3ccccc3)CC2)c1	3.1	4.7	-15.6	104.2*	18.1
CC(=O)c1cc(C(=O)OCC(=O)NCc2ccc(C)cc2)c2ccccn12	/	/	/	-23.0	/
CCOc1ccc(NC(=O)CC(NCc2ccccn2)C(=O)O)cc1 (stereo not given)	1.8	1.9	-9.0	96.0*	-2.2
O=C(Nc1ccc(OCc2ccccc2)cc1)c1cccnc1	8.2	2.1	-42.3	-1.4	-12.8
COc1ccc(S(=O)(=O)NCC(c2ccsc2)N2CCN(C)CC2)c(OC)c1 (stereo not given)	/	/	/	-3.0	/
COc1cc(NC(=O)Nc2ccc3c(c2)OCO3)cc(OC)c1OC	-0.3	3.5	-20.2	-10.5	-0.5
O=[N+]([O-])c1cccnc1Sc1ccccc1	/	/	/	82.5*	/
Cc1cc(NC(=O)CCCCl)n(-c2ncnc3c2cnn3-c2ccc(F)cc2)n1	/	/	/	20.0	/
CCOC(=O)Cc1csc(NC(=O)c2cc(C)c(C)s2)n1	/	21.5	-12.9	-1.4	/
O=C(Nc1cccc([N+](=O)[O-])c1)Nc1ccc2c(c1)CCC2	9.0	-2.7	-39.5	-5.8	0.7
Cc1cc(-c2nnc(NC(=O)c3cc(C)on3)o2)n(C)n1	/	/	/	-5.0	/
CN(Cc1c(C(=O)NN=Cc2cccc(O)c2)nnn1-c1nonc1N)c1ccccc1	/	/	/	14.6	/
CC1C/C(=C/c2ccccn2)C(=O)/C(=C/c2ccccn2)C1 (stereo not given)	-2.4	/	36.9	-6.0	-15.4
O=C(COc1ccc2ccccc2c1Br)NNC(=O)Nc1ccccc1	-3.6	6.7	-26.0	-18.4	3.5
CSC[C@@](C)(O)CNC(=O)NC1CCCCC1	/	/	/	-8.0	/
O=C(NCC(c1ccc(F)cc1)N1CCOCC1)c1cccc(Br)c1 (stereo not given)	-3.0	0.7	-5.0	42.1*	-7.1
O=C(Cn1cc(-c2nnc(-c3ccco3)o2)c2ccccc21)N1CCCc2ccccc21	/	/	/	-4.0	/
O=C(Nc1nc(-c2ccccn2)cs1)c1ccc(N2CCCC2)nn1	/	/	/	72.0*	/
NC(COCc1ccccc1)c1csc(Nc2ncccn2)n1 (stereo not given)	/	5.4	/	/	/
CCOC(=O)Cc1csc(NC(=O)c2ccc(N3CCCCC3)nn2)n1	/	/	/	-10.0	/
Cc1ccc(-c2c(C(=O)O)c(C(=O)O)c3n2CSC3)cc1	1.0	1.9	-8.9	72.8*	5.3
Cc1nc(N2CCN(C(=O)COc3ccc(Cl)cc3Cl)CC2)cc(-n2cccc2)n1	/	/	/	2.0	/
Cn1ccc2cc(C(=O)Nc3nc(-c4ccccn4)cs3)ccc21	/	/	/	110.5*	/
O=C(NCc1cccnc1)c1ccc(-c2cc3ccccc3oc2=O)cc1	-2.9	-39.7	-54.5	-0.3	66.3*
COc1ccc(C(=O)NN=Cc2cccc3cccnc23)cc1	/	/	/	79.8*	/
SMILES	SARS 3CLpro inh	PrPC surface inh	PrP 5UTR inh	SSB-PriA inh	BJeLR lethal
Cc1ccc2nc(N(CCCN(C)C)C(=O)c3cc(-c4cccs4)nc4ccccc34)sc2c1	6.6	-17.2	7.2	44.0*	-4.1
O=C(Nc1nc(-c2ccccn2)cs1)c1ccc([N+](=O)[O-])cc1	/	/	/	102.0*	/
Cc1cccc2sc(N(CCCn3ccnc3)C(=O)c3ccco3)nc12	/	/	/	45.0*	/
O=Cc1ccc2cccnc2n1	-4.8	-0.8	-9.5	-4.0	-5.3
O=C(O)Cc1csc(NC(=O)C2CCC(=O)N2)n1 (stereo not given)	/	/	/	18.0	/
COC(=O)c1ccc2nc(Nc3nc4cc5c(cc4s3)OCO5)sc2c1	/	/	/	-2.0	/
COc1ccc2nc(N(CCCn3ccnc3)C(=O)/C=C/c3cccs3)sc2c1	/	/	/	53.0*	/
CCN1CCCc2cc(CCNC(=O)Nc3ccc(OC)c(OC)c3)ccc21	/	/	/	70.0*	/
CC(C)Cc1cc(C(=O)NCc2ccco2)no1	5.3	-1.8	-45.8	95.5*	-3.8
COc1ccccc1-n1c(O)c(C=NN2CCCCC2)c(=O)n(-c2ccccc2OC)c1=S	/	/	/	1.6	/
CCOC(=O)C(C)Sc1nnc(-c2c[nH]c3ccccc23)n1CC (stereo not given)	/	/	/	-2.0	/
CC1CN(C(=O)c2cc3cc(Br)ccc3[nH]2)CC(C)O1 (stereo not given)	-4.4	2.7	-10.4	-0.3	-2.0
Cc1ccc(NC(=O)Cn2nc(-c3ccccc3)c3sc(N4CCCC4)nc3c2=O)cc1Cl	/	/	/	14.0	/
O=C(Nc1nnc(SCc2ccc(F)cc2)s1)c1ccccn1	6.3	16.2	12.3	78.3*	10.7
Cc1cccc(NC(=O)CSc2ccc(-c3ccccn3)nn2)c1	/	/	/	70.7*	/
Cc1ccc(CNc2nccn(-c3cccc(Cl)c3C)c2=O)cc1	/	/	/	46.0*	/
C=CCOc1c(/C=N/NC(N)=O)cccc1OC	/	/	/	i	/

Screening results from PubChem.
